High-throughput results deposited in PubChem by National Center for Advancing Translational Sciences (NCATS).
A selection: hits, their analogues and other compounds. The true share with any hit is near 8.1%.
VP16 counter = VP16 counterscreen qHTS for inhibitors of ROR gamma transcriptional activity. Drosophila S2 Gal4-VP16 UAS-luciferase, luminescence, 20 h. Potency, µM (highest dose often 53.6 µM), usual class: inhibitors. 310,000 compounds, 3.5% hits;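 further: Gal4-VP16 expression switched on by copper sulfate through the metallothionein promoter; nearly all actives have a fitted effect of over 50% in size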
Sfp PPTase inh = qHTS Assay for Inhibitors of Bacillus subtilis Sfp phosphopantetheinyl transferase (PPTase); 310,000 compounds, 3.5% hits; Biochemical Sfp PPTase activity, qHTS; Potency, µM, usual class: inhibitors; 4'-phosphopantetheinyl transferase ffp (Bacillus subtilis), Q9F4F7;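 further: the enzyme is Sfp with the accession as filed and its product quenches rhodamine fluorescence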
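Step 1, compound plus 15 nM Sfp-PPTase, 15 min, room temperature. Step 2, add rhodamine-CoA (5 uM) and BHQ-2-YbbR (12.5 uM). Step 3, read 525/598 nm fluorescence at 0 and 30 min.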
RORgamma inh = qHTS for inhibitors of ROR gamma transcriptional activity. 310,000 compounds, 5.4% hits. Drosophila S2 Gal4-RORgamma UAS-luciferase reporter, 20 h. Nuclear receptor ROR-gamma (Mus musculus), P51450. Potency, µM (highest dose often 53.6 µM), hits mostly inhibitors; further: nearly all actives have a fitted effect of over 60% in size
Target sequence (P51450 whole entry, looked up, the tested form may be a part): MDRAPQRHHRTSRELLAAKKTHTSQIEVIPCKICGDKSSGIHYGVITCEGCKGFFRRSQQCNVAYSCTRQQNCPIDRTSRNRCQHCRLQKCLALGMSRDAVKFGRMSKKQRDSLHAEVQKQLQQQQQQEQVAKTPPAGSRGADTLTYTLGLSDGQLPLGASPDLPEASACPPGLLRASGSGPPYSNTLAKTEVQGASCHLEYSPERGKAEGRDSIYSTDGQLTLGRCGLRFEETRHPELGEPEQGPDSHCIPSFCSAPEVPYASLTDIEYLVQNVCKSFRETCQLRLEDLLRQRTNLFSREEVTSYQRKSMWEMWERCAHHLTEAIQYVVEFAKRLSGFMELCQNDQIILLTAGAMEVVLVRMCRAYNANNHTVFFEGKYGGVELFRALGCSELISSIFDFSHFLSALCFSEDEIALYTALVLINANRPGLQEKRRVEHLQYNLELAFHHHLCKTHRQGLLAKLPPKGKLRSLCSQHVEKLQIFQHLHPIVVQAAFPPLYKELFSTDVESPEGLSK
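Luciferase reporter read in Schneider cells carrying Gal4-RORγ (mouse) and UAS-Photinus luciferase; cells given compound 1 h before 700 uM copper sulfate induction, then incubated 20 h at ambient temperature.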
ClpP mod = qHTS Assay for Activators of ClpP; 340,000 compounds, 1.9% hits; purified B. subtilis ClpP, FRET peptide cleavage, 20 min; Potency, µM (series often up to 57.5 µM); ATP-dependent Clp protease proteolytic subunit (Bacillus subtilis (strain 168)), P80244; active means well fitted falling curve with a large enough effect; inconclusive means small, poorly fitted or top-dose-only effect; inactive means no such curve, though single readings can be large or run the other way; further: the source files actives as falling curves though it sought activators and does not explain the sign; nearly all actives have a fitted effect of over 65% in size
Target sequence (P80244 whole entry, looked up): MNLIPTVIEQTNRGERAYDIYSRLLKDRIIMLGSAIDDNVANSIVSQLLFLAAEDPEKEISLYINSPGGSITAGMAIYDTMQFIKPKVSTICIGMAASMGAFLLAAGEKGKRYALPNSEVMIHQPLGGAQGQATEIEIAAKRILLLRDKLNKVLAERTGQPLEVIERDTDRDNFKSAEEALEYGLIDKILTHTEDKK
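FRET quenching reversal measured ClpP activation: 10 microg/mL B. subtilis ClpP at pH 8 with the FRET-FV decapeptide, read at 430 nm after 320 nm excitation. The 20-min minus 0-min signal was scaled between DMSO/no-enzyme wells and ADEP (5.8 microM final).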
Epigenetic reg = Quantitative High-Throughput Screen for Regulators of Epigenetic Control; murine LDR cells, GFP reporter derepression, 30 h; Potency, µM (titrated, usually from 53.9 µM), hits mostly activators; 280,000 compounds, 0.2% hits; further: nearly all actives have a fitted effect of over 60% in size
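Reporter derepression read as number of fluorescent GFP-positive objects, 20-120 um in size, counted by laser-scanning cytometer. Mouse LDR line with an epigenetically silenced CMV-GFP locus; compound incubation 30 h, 37 C.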
PINK1 expr mod = A Quantitative High throughput Screen to Identify Chemical Modulators of PINK1 Expression; 410,000 compounds, 0.2% hits; AID 624263, 2012; Potency, µM (titrated, usually from 76.6 µM), hits mostly activators; PINK1 immunofluorescence, high-content cytometry, 24 h; active means well fitted activation curve with a large enough effect; inconclusive means small, poorly fitted or top-dose-only effect; cell line not stated here; further: nearly all actives have a fitted effect of over 65% in size
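Decision-based qHTS: stable cells, 24 h exposure to five compound concentrations, CCCP as control. Fixed cells stained for PINK1 plus nuclear, mitochondrial and cell markers, cytometer read.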
Hits are given with their value; ! = not confirmed by another sample; [ ] = dose if it differs, or a comment. Unless noted, the call rests on the fitted dose curve; in most records, active means well fitted curve in the direction sought with a large enough effect; inconclusive means small, poorly fitted or top-dose-only effect, or another doubt; inactive means no such curve, though single readings can be large; an effect the other way counts as inactive or inconclusive.

Results for C=CCn1c(SCN2C(=O)c3ccccc3C2=O)nc2ccc(Cl)cc2c1=O ?
VP16 counter: 7.9µM; Sfp PPTase inh: inactive; RORgamma inh: 8.9µM; ClpP mod: inactive; Epigenetic reg: inactive; PINK1 expr mod: inactive

How did COc1ccc(N(C(=O)/C=C\C(=O)Nc2ccc(Cl)cc2)C(C(=O)NCc2ccco2)c2ccc(C)cc2)cc1 (centres undefined) do in these assays?
ClpP mod: inactive; Epigenetic reg: inactive; PINK1 expr mod: inactive

How did CSc1ccccc1C(=O)NCC1Cc2cc(F)cc(-c3cnccn3)c2O1 (centres undefined) do in these assays?
PINK1 expr mod: inactive

Results for COc1cccc(-c2ccnc(-n3ncc(C(=O)NCC(C)(C)CN(C)C)c3C)n2)c1 ?
PINK1 expr mod: inactive

What do the screens show for `COc1cc(/C=N/NC(N)=S)cc(Br)c1OCc1ccccc1F`?
VP16 counter: 4.5µM; Sfp PPTase inh: inactive; RORgamma inh: 1µM; ClpP mod: inconclusive; Epigenetic reg: inactive; PINK1 expr mod: inactive

Results for CCCCCC(=O)Nc1cccc(-c2nc3ncccc3o2)c1 ?
VP16 counter: inactive; Sfp PPTase inh: inactive; RORgamma inh: inactive; ClpP mod: inconclusive; Epigenetic reg: inactive

Results for COc1ccc(OC)c(NC(=O)C23CC4CC(C2)CC(n2cnc(Br)n2)(C4)C3)c1 ?
VP16 counter: inactive; Sfp PPTase inh: inactive; RORgamma inh: inactive; ClpP mod: inactive; Epigenetic reg: inactive; PINK1 expr mod: inactive

How did Cc1cccc(C)c1NC(=S)N=Nc1c(O)n(C)c2ccc(S(=O)(=O)N3CCOCC3)cc12 do in these assays?
VP16 counter: 4.5µM; Sfp PPTase inh: inactive; RORgamma inh: 1.3µM; ClpP mod: inactive; Epigenetic reg: inactive; PINK1 expr mod: inactive

Results for CCCCN(C(=O)Cn1nnc2ccccc21)C(C(=O)NCc1ccco1)c1ccncc1 (centres undefined) ?
VP16 counter: inactive; Sfp PPTase inh: 50µM; RORgamma inh: inactive; ClpP mod: inactive; Epigenetic reg: inactive; PINK1 expr mod: inactive

How did c1ccc(-c2cc(-c3ccncc3)nc3ccc4ccccc4c23)cc1 do in these assays?
VP16 counter: inconclusive; Sfp PPTase inh: 56µM; RORgamma inh: 8.9µM; ClpP mod: 22µM; Epigenetic reg: inactive; PINK1 expr mod: inactive

Results for CCOC(=O)/C(=C\C=C1/Sc2cc(OCC)c(OCC)cc2N1CC)C(C)=O ?
VP16 counter: inactive; Sfp PPTase inh: inactive; RORgamma inh: inactive; ClpP mod: inactive; Epigenetic reg: 5.6µM; PINK1 expr mod: inconclusive

How did CCCc1[nH]c(=O)c(C#N)c2c1COC(C)(C)C2 do in these assays?
VP16 counter: inactive; Sfp PPTase inh: inactive; RORgamma inh: inactive; ClpP mod: 25.1µM; Epigenetic reg: inactive; PINK1 expr mod: inactive

Results for Cc1ccc(C)c(N2CCN(CCCNC(=O)Cn3cc4c(n3)CCC(C)C4)CC2)c1 (centres undefined) ?
VP16 counter: inactive; Sfp PPTase inh: inactive; RORgamma inh: inactive; ClpP mod: inactive; Epigenetic reg: inactive; PINK1 expr mod: inactive

What do the screens show for `CCOc1ccc(/C=C2\SC(=S)N(N3C(=O)C4CC4C3=O)C2=O)cc1` (centres undefined)?
VP16 counter: inactive; Sfp PPTase inh: inactive; RORgamma inh: inactive; Epigenetic reg: inactive; PINK1 expr mod: inactive

How did CN(C)CCCOc1ccc2c(c1)Sc1ccccc1CC2=O do in these assays?
VP16 counter: inactive; Sfp PPTase inh: 22µM; RORgamma inh: inactive; ClpP mod: inactive; Epigenetic reg: inactive; PINK1 expr mod: inactive

What do the screens show for `C=CCCCCCCCCCBr`?
VP16 counter: inactive; Sfp PPTase inh: inactive; RORgamma inh: inactive

Results for CCCC1=C(C(=O)OCC)C(/C=C/c2ccccc2)n2ncnc2N1 (centres undefined) ?
VP16 counter: inactive; Sfp PPTase inh: inactive; RORgamma inh: 20µM; ClpP mod: inactive; Epigenetic reg: inactive; PINK1 expr mod: inconclusive

Results for CC[C@@H](c1ccccc1)n1c(=O)n2n(c1=O)[C@H]1[C@H](O)[C@H]3O[C@@H]3/C(=N/OC[C@@H](O)COCc3ccco3)[C@@H]1CC2 ?
VP16 counter: inactive[10 µM]; Sfp PPTase inh: inactive; RORgamma inh: inactive[10 µM]; Epigenetic reg: inactive[10.1 µM]

What do the screens show for `Cc1ccccc1CSc1nccn1-c1ccccc1`?
VP16 counter: 12.6µM; Sfp PPTase inh: inactive; RORgamma inh: 2.51µM; ClpP mod: inactive; Epigenetic reg: inactive; PINK1 expr mod: inactive

What do the screens show for `CCOC(=O)c1ccc(-c2ccc(C3Nc4ccccc4C(=O)N3O)o2)cc1` (centres undefined)?
VP16 counter: inconclusive; Sfp PPTase inh: inactive; RORgamma inh: 11µM; ClpP mod: inactive; Epigenetic reg: inactive; PINK1 expr mod: inactive

What do the screens show for `COc1ccc(C(=O)Oc2ccc(C(c3c(C)[nH][nH]c3=O)c3c(C)[nH][nH]c3=O)cc2OC)cc1`?
ClpP mod: inactive; Epigenetic reg: inactive; PINK1 expr mod: inactive

How did CCc1cc2c(=O)n(Cc3ccco3)c(SCC(=O)NC3CCS(=O)(=O)C3)nc2s1 (centres undefined) do in these assays?
VP16 counter: inconclusive; Sfp PPTase inh: 32µM; RORgamma inh: inactive; ClpP mod: inactive; Epigenetic reg: inactive; PINK1 expr mod: inactive

How did CC(C)OC(=O)c1cccnc1SCC(=O)Nc1ccc(C(F)(F)F)cc1Cl do in these assays?
ClpP mod: inactive; Epigenetic reg: inactive; PINK1 expr mod: inactive

What do the screens show for `COc1ccc(C(NC(C)=O)c2cc(Cl)c3cccnc3c2O)cc1` (centres undefined)?
VP16 counter: 1.58µM; Sfp PPTase inh: inactive; RORgamma inh: 2µM; ClpP mod: inactive; PINK1 expr mod: inactive

How did Oc1c(I)cc(Cl)c2cccnc12 do in these assays?
VP16 counter: 1µM!; Sfp PPTase inh: inactive; RORgamma inh: 0.4µM; ClpP mod: inactive; Epigenetic reg: inconclusive; PINK1 expr mod: inactive

Results for CC(=O)[C@H]1[C@H](C#N)CC2C3CC=C4C[C@@H](O)CCC4(C)C3CCC21C (some centres undefined) ?
VP16 counter: inactive; Sfp PPTase inh: inactive; RORgamma inh: inactive; Epigenetic reg: inactive

Results for CCc1ccc(Nc2nnc(-c3cc4cc(OC)ccc4oc3=O)s2)cc1 ?
ClpP mod: inactive; Epigenetic reg: 16µM; PINK1 expr mod: inactive

What do the screens show for `COC(=O)c1cccc(-c2cc(Cl)c3c(c2)CC(CNC(=O)c2cccnc2)O3)c1` (centres undefined)?
PINK1 expr mod: inactive

Results for CCOc1ccc(C(=O)c2cn(CC(=O)Nc3cccc(OC)c3)c3cc4c(cc3c2=O)OCCO4)cc1 ?
ClpP mod: inactive; Epigenetic reg: inactive; PINK1 expr mod: inactive
